# Source: PubChem BioAssay
# Activity calls are given as the source filed them.
# Experiments:
# [1] = test system: Plasmodium falciparum Sir2 (PF13_0152, Sir2A); assay: Plasmodium falciparum Sir2A binding compounds – biochemical, small-molecule microarray, 635 nm fluorescence, primary screen (AID 1098); settings: fluorescence 635 nm, higher = more signal;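 note: score merges spot fluorescence intensity with its signal-to-noise ratio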
# [2] = probe aDKK1 binding to arrayed compounds – biochemical, biotinylated probe, 635/667 nm fluorescence, primary screen (AID 1099); settings: small-molecule microarray, higher = more signal;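 note: score merges 667nm spot fluorescence with signal to noise across triplicate slides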
# [3] = probe aCHRDL2 binding to arrayed compounds – biochemical, biotinylated probe, 635/667 nm fluorescence, primary screen (AID 1100); settings: small-molecule microarray, higher = more signal
# [4] = change in splice reporter luminescence, either direction, cell-based, HEK293, spliceosome inhibition project, primary screen (AID 1101); settings: HEK293 splicing luciferase reporter, 24 h, higher = more signal, called active from +8 up or from −8 down;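 note: HEK293 cells carrying a splicing-competent luciferase reporter gene; test concentration not given here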
# [5] = target: Fibroblast growth factor 10 (Homo sapiens) (UniProt O15520); assay: compounds binding fibroblast growth factor 10 – biochemical, small-molecule microarray, 635 nm fluorescence, primary screen (AID 1102); settings: FGF10 binding, fluorescence 635 nm, higher = more signal
# [6] = test system: glycogen synthase kinase-3 (GSK3A per assay name; protocol says GSK3B); assay: compounds binding glycogen synthase kinase-3 – biochemical, small-molecule microarray, 635 nm fluorescence, GSK3A, primary screen (AID 1103); settings: fluorescence 635 nm, higher = more signal; note: the record names both GSK3A and GSK3B
# [7] = target: Epidermal growth factor receptor (Homo sapiens) (UniProt P00533); assay: compounds binding epidermal growth factor receptor – biochemical, small-molecule microarray, 635 nm fluorescence, primary screen (AID 1104); settings: EGFR binding, higher = more signal;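 note: score merges 667 nm emission intensity with spot signal to noise over triplicate slides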
# [8] = target: Follistatin-related protein 3 (Homo sapiens) (UniProt O95633); assay: compounds binding follistatin-related protein 3 – biochemical, small-molecule microarray, 635 nm fluorescence, primary screen (AID 1105); settings: FSTL3 binding, higher = more signal;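 note: score merges emission near 667 nm and signal to noise per printed spot across three slides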
# [9] = target: Dickkopf-related protein 1 (Homo sapiens) (UniProt O94907); assay: small molecules binding DKK1 protein – biochemical, small-molecule microarray, 635 nm fluorescence scan, primary screen (AID 1106); settings: higher = more signal;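 note: score merges emission near 667 nm with signal to noise over three replicate slides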
# [10] = test system: Inhibin beta A chain (activin A); assay: small molecules binding activin A – biochemical, small-molecule microarray, 635 nm fluorescence scan, primary screen (AID 1107); settings: INHBA, higher = more signal;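 note: mouse activin A protein probed at 4.33 µg/mL on printed slides; score merges bound-protein fluorescence near 667 nm with spot signal-to-noise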
# [11] = test system: Human papillomavirus type 1a protein E7 (residues 44-93); assay: small molecules binding HPV E7 44-93 – biochemical, small-molecule microarray, residues 44-93, 635 nm fluorescence, primary screen (AID 1108); settings: fluorescence 635 nm, higher = more signal;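 note: E7 fragment applied at 1 µg/mL in TBST for 1 h at 4 C; score combines spot fluorescence with its signal to noise ratio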
# [12] = hepatitis C replication reporter changes, two-sided – Huh7 cells, luciferase reporter, HCV replication inhibitor project, primary screen (AID 1109); settings: Huh7 HCV replicon luciferase reporter, 48 h; higher = more signal;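 note: huh7 hepatoma cells harbouring a luciferase neomycin HCV replicon reporter; luciferase luminescence as measure of HCV replicon replication; test concentration not given here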
# [13] = target: Left-right determination factor 2 (Homo sapiens) (UniProt O00292); assay: small molecules binding LEFTY2 protein – biochemical, small-molecule microarray, 635 nm fluorescence scan, primary screen (AID 1110); settings: higher = more signal
# [14] = target: Calmodulin-1 (Homo sapiens) (UniProt P0DP23); assay: small molecules binding calmodulin-1 with EGTA – biochemical, small-molecule microarray, Cy5-labelled CALM1, profiling panel (AID 1111); settings: Cy5-CALM1 binding fluorescence, higher = more signal;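 note: labelled calmodulin applied in Tris saline Tween buffer holding calcium plus EGTA and DTT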
# [15] = target: Calmodulin-1 (Homo sapiens) (UniProt P0DP23); assay: small molecules binding Ca-loaded calmodulin-1 – biochemical, small-molecule microarray, Cy5-labelled CALM1, plus calcium, artefact control for SMM control-protein annotation, profiling panel (AID 1112); settings: Cy5-CALM1 binding fluorescence, higher = more signal;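 note: score merges spot fluorescence with signal to noise from triplicate slides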
# [16] = probe aWnt5a binding to arrayed compounds – biochemical, biotinylated probe, 635/667 nm fluorescence, primary screen (AID 1113); settings: small-molecule microarray, higher = more signal;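 note: score merges 667 nm fluorescence intensity with signal-to-noise per printed feature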
# [17] = probe aShh binding to arrayed compounds – biochemical, biotinylated probe, 635/667 nm fluorescence, primary screen (AID 1114); settings: small-molecule microarray, higher = more signal;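 note: probe is biotin-labelled aShh protein from a stem cell growth factor screen; measures binding of labelled protein to compounds printed on the slide; score merges feature fluorescence at 667 nm with signal-to-noise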
# [18] = probe aNog binding to arrayed compounds – biochemical, biotinylated probe, 635/667 nm fluorescence, primary screen (AID 1115); settings: small-molecule microarray, higher = more signal;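 note: probe is biotinylated aNog protein used at 0.15 µg/mL for 1 h at 4 C; z-score combines 667 nm fluorescence of each spot with its signal to noise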
# [19] = target: Torsin-1A-interacting protein 1 (Homo sapiens) (UniProt Q5JTV8); assay: compound microarray binding of lysate hLAP1 – cell lysate, small-molecule microarray, COS7 lysate, 635/667 nm fluorescence, primary screen (AID 1116); settings: 635 nm fluorescence, higher = more signal
# [20] = target: Alpha-bungarotoxin (Bungarus multicinctus) (UniProt P60615); assay: compounds binding labelled alpha-BTX control protein – biochemical, small-molecule microarray, Alexa647 label, 635/667 nm fluorescence, artefact control for SMM control protein annotation, profiling panel (AID 1117); settings: alpha-BTX-A647 binding fluorescence, higher = more signal
# Alpha-bungarotoxin (Bungarus multicinctus), sequence (P60615 whole entry, looked up): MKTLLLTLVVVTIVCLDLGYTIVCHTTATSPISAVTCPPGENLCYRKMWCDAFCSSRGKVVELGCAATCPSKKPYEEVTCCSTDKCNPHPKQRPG
# Dickkopf-related protein 1 (Homo sapiens), sequence (O94907 whole entry, looked up): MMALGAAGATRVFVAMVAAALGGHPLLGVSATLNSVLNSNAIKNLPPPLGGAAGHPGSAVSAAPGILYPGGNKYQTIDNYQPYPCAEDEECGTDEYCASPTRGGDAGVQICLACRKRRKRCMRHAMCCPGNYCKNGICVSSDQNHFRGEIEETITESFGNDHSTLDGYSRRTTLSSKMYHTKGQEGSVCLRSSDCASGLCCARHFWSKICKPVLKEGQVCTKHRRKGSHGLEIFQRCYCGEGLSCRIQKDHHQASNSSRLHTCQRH
# Torsin-1A-interacting protein 1 (Homo sapiens), sequence (Q5JTV8 whole entry, looked up): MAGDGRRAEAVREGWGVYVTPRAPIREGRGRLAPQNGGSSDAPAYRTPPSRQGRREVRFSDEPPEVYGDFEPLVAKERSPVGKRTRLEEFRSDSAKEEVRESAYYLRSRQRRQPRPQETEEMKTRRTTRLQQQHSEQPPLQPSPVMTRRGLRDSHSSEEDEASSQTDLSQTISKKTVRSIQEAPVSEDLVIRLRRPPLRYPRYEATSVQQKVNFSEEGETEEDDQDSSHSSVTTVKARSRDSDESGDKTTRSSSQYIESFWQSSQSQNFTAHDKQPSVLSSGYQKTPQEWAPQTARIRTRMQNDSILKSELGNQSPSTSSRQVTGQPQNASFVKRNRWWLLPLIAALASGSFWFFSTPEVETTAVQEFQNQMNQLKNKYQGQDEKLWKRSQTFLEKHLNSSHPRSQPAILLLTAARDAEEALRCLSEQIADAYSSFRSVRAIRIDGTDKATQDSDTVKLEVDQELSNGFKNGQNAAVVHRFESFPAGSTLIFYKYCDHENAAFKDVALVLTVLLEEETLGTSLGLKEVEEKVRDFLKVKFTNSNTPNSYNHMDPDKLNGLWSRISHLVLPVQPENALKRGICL
# Epidermal growth factor receptor (Homo sapiens), sequence (P00533 whole entry, looked up): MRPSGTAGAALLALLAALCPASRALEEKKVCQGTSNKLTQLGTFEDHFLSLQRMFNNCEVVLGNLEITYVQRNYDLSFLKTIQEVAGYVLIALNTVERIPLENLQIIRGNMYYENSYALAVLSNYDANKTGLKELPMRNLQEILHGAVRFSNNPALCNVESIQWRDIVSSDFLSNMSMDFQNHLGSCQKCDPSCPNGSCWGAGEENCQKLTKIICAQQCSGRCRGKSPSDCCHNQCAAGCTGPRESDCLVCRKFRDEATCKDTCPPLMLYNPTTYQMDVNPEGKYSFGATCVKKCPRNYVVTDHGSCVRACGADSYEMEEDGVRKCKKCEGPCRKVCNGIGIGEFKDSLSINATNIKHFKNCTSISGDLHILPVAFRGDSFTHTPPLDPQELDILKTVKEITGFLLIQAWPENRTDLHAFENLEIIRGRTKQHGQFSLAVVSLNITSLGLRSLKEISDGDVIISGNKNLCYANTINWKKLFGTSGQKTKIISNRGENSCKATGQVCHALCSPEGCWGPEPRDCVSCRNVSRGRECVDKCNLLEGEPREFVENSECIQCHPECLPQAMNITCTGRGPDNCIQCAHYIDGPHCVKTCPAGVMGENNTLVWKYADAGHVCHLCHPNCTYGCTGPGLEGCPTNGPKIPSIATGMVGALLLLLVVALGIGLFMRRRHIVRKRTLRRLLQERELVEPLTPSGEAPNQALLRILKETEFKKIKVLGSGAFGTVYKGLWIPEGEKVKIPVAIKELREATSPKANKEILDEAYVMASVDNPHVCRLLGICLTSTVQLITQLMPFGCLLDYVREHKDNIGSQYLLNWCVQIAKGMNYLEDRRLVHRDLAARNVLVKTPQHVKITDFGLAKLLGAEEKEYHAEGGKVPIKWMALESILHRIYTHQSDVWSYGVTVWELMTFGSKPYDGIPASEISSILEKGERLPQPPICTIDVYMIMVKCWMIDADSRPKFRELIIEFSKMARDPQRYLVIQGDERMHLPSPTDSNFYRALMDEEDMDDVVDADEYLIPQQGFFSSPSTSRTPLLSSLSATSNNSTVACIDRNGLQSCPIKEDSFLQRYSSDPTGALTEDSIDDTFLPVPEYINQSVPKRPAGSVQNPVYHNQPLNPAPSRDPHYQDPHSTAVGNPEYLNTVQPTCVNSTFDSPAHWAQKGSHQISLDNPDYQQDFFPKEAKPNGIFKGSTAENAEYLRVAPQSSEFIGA
# Fibroblast growth factor 10 (Homo sapiens), sequence (O15520 whole entry, looked up): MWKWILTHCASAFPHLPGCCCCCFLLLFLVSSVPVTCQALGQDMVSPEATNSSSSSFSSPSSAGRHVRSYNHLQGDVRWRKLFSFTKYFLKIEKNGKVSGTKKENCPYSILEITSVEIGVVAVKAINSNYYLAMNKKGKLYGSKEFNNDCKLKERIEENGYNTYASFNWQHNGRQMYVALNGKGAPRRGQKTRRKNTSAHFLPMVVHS
# Left-right determination factor 2 (Homo sapiens), sequence (O00292 whole entry, looked up): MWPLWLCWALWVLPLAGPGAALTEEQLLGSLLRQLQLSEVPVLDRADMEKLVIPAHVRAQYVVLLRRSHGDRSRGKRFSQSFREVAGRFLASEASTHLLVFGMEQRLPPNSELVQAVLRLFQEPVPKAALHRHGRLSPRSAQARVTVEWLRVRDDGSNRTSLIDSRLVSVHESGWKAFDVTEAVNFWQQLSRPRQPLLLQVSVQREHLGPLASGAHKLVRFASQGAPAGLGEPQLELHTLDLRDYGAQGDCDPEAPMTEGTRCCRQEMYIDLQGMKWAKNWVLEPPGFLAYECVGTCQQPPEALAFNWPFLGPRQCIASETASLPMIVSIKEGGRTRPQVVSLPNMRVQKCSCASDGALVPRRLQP
# Follistatin-related protein 3 (Homo sapiens), sequence (O95633 whole entry, looked up): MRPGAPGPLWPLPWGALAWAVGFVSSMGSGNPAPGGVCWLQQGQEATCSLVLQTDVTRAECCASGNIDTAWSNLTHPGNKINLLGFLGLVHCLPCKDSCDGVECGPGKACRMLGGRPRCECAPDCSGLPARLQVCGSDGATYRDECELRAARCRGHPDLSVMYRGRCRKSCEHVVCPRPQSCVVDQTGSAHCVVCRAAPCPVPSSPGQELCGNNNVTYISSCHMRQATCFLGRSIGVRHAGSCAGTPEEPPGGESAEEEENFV
SMILES,composite z-score [1],composite z-score [2],composite z-score [3],z-score [4],composite z-score [5],composite z-score [6],composite z-score [7],composite z-score [8],composite z-score [9],composite z-score [10],composite z-score [11],z-score [12],composite z-score [13],composite z-score [14],composite z-score [15],composite z-score [16],composite z-score [17],composite z-score [18],composite z-score [19],composite z-score [20]
CC(C)C[C@@H]1NC(=O)[C@H]2C[C@@H](C(=O)NCCCCCC[N+](C)(C)C)[C@@H](c3ccc(O)cc3)N2C1=O,1.46,-0.196,0.0009,-0.177 (inactive),-0.563,-0.595,-0.403,1.28,0.505,0.446,0.183,0.549,-0.29,-0.602,-0.781,-0.229,0.0856,-0.169,0.418,-0.111
CC[C@@H]1C=C(C(=O)O)[C@H](c2ccccc2)N1S(=O)(=O)c1ccc([N+](=O)[O-])cc1,0.956,-0.255,0.887,-0.812 (inactive),0.0734,1.16,-0.314,0.0657,-0.538,0.781,0.672,-0.661,-0.52,0.354,0.202,-0.0512,-0.138,-0.321,1.41,0.427
CC(C)[Si]1(C(C)C)OCc2cc(C3CC3)nc(-c3ccccc3)c21,0.0305,-0.294,0.525,-2.27 (inactive),-0.395,-1.24,-0.385,-0.708,-0.342,1.21,-0.84,-0.222,-0.231,-1.23,-0.183,-0.15,-0.09,-0.0841,-0.694,-0.249
CCOC(=O)[C@H]1C/C=C/C[C@H](C(=O)OCC)C(=O)O[C@H]2[C@@H](OC)O[C@H](CO)[C@@H](OC(=O)Nc3ccc(Br)cc3)[C@@H]2OC1=O,0.895,-0.0855,0.68,-3.54 (inactive),0.217,1.02,0.047,0.576,0.251,0.706,0.205,-3.56,0.561,1.64,0.155,-0.0704,0.0515,1.5,0.396,0.465
COC(=O)[C@@]1(Cc2ccc(OC)cc2)[C@H]2c3cc(C(=O)N(C)C)n(Cc4ccc(C)c(F)c4F)c3C[C@H]2CN1C(=O)c1ccccc1,0.274,0.627,0.993,-1.25 (inactive),0.0253,-0.109,-0.902,0.0502,-1.11,0.781,0.723,-1.35,-0.841,1.52,1.21,0.148,0.575,1.09,0.232,0.644
C[C@@H]1CC[C@H]2C(=O)N3[C@@H](CC[C@@H](C)[C@@H]3c3cccc(N4CCOCC4)c3)C(=O)N2[C@H]1c1cccc(N2CCOCC2)c1,1.15,0.335,0.189,-0.188 (inactive),0.37,0.513,0.224,1.12,1.82,0.866,0.384,0.27,0.676,-0.413,-0.403,-0.0478,0.51,-0.459,0.653,1.03
CCOC(=O)C1=CC[C@@H](c2ccc(-c3ccc(OCc4ccccc4)cc3)c(OC)c2)N(S(=O)(=O)c2ccc(C)cc2)[C@H]1c1ccccc1,1.13,0.583,0.721,-1.44 (inactive),1.24,1.28,0.12,1.38,0.273,0.765,1.39,-1.76,0.4,1.64,0.126,0.0279,-0.0171,-0.226,0.373,1.27
C=CCNC(=O)[C@H]1[C@@H]2C(=O)O[C@@H](c3ccccc3)[C@@H](c3ccccc3)N2[C@@H](c2ccccc2OCCO)[C@]12C(=O)N(C(=O)OCCOC)c1ccc(C#CCNC(N)=O)cc12,1.28,0.607,0.802,-0.294 (inactive),0.471,0.843,0.158,0.507,0.111,0.889,0.0146,-1.08,0.398,1.63,0.559,-0.124,-0.0011,0.672,1.23,1.81
O=C1C[C@@](C(=O)NC2CC2)(c2ccc([N+](=O)[O-])cc2)[C@@H](c2ccc(CO)cc2I)N1CC12CC3CC(CC(C3)C1)C2,0.841,-0.0788,-0.52,-1.11 (inactive),1.23,0.968,0.282,0.991,0.266,-0.22,1.37,-3.45,0.672,0.266,-0.151,0.0644,0.574,-0.0719,0.626,0.905
CCC#CCN(Cc1ccccc1Br)[C@H](/C=C/c1ccccc1)[C@@H](O)Cc1ccccc1,0.193,0.0099,1.28,-1.89 (inactive),-0.89,-0.688,-1.53,-1.81,-1.6,1.05,-0.0687,-2.58,-0.635,-0.481,0.402,-0.152,-0.138,-0.326,-0.613,-0.0441
CCCC[C@H]1OB(O)C[C@H]2C1=C(COC)C[C@H]1C(=O)N(Cc3ccccc3)C(=O)[C@H]12,-0.0105,0.0752,-0.0346,-1.27 (inactive),0.78,0.261,0.013,1.1,0.0988,0.223,-0.0721,0.202,0.313,0.188,-0.0421,-0.0327,-0.0904,0.0649,0.25,0.526
